Test results: PubChem BioAssay

assay: small-molecule microarray binders of probe aShh, primary screen, biochemical, biotinylated probe, 635/667 nm fluorescence (AID 1114); conditions: higher = more signal;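 note: probe is biotin-labelled aShh protein from a stem cell growth factor screen; measures binding of labelled protein to compounds printed on the slide; score merges feature fluorescence at 667 nm with signal-to-noise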

In order of falling composite z-score:
1. COC(=O)[C@@]1(Cc2ccccc2)[C@H]2c3cc(C(=O)N(C)C)n(CCc4ccc(O)c(OC)c4)c3C[C@H]2CN1C(=O)c1ccccc1  1.49
2. [N-]=[N+]=NCc1ccccc1[C@H]1OC(c2ccc(OCCCO)cc2)=N[C@@]1(CCS(=O)(=O)c1ccccc1)C(=O)N1CCCCC1  0.385
3. COCCCNC(=O)[C@@]1(Cc2ccccc2CN=[N+]=[N-])N=C(c2ccc(OCCCO)cc2)O[C@H]1c1ccccc1  0.313
4. C=C(/C(=C/C[C@H](OC(=O)c1ccncc1)c1ccc(CO)o1)c1cc(C(=O)OC)ccc1OC)C(C)C  0.235
5. CN(C)C(=O)[C@@]1(CCS(=O)(=O)c2ccccc2)N=C(c2ccc(OCCCO)cc2)O[C@H]1c1ccccc1  0.207
6. CN1C(=O)C2C=CC(C(O)COCc3ccccc3)N(N(c3ccccc3)c3ccccc3)C2C1=O (centres undefined)  0.204
7. CCCCN1CC=CC23O[C@@H]4/C=C\CCC(C)OC(=O)C4[C@H]2C(=O)N(C(CO)C(C)C)[C@@H]3C1=O (some centres undefined)  0.186
8. CCCCCCc1nc(-c2cc(C)c(OC)c(C)c2)c(C)c2c1[Si](C(C)C)(C(C)C)OC2  0.184
9. C=CCN1Cc2ccccc2[C@H]2OC(c3ccc(OCCCO)cc3)=N[C@@]2(CC=C)C1=O  0.14
10. O=C1N(Cc2ccccc2)c2ccccc2[C@@H]2OC(c3ccc(OCCCO)cc3)=N[C@]12Cc1ccccc1  0.138
11. O=C1O[C@H](c2ccccc2)[C@H](c2ccccc2)N2[C@H]1[C@@H](C(=O)Nc1nc3ccccc3s1)[C@]1(C(=O)Nc3ccccc31)[C@H]2c1ccc(OCCO)cc1  0.0899
12. O=C(NCC(F)(F)F)[C@@H]1c2ccccc2C(=O)N(Cc2ccc(OC(F)(F)F)cc2)[C@H]1c1ccc(CO)cc1  0.0839
13. N#Cc1ccc(C(O)C2C=CC3C(=O)N(c4ccccc4)C(=O)C3N2Nc2ccccc2)cc1 (centres undefined)  0.0815
14. CCOC(=O)C[C@H]1[C@H](OC(=O)c2ccccc2-c2ccccc2)[C@@H](NC(=O)c2ccc(-c3ccccc3)cc2)c2cc(OCCCO)ccc2N1C(=O)c1ccc2ccccc2n1  -0.0035
15. CC(c1ccccc1)C(O)C1C=CC2C(=O)N(c3ccccc3)C(=O)C2N1Nc1ccc([N+](=O)[O-])cc1 (centres undefined)  -0.0146
16. O=C1OCCC/C=C\[C@H]2OC34C=CCN(CCN5CCOCC5)C(=O)[C@H]3N(CCCCCCO)C(=O)[C@@H]4C12 (some centres undefined)  -0.0553
17. O=C1C2C=CC(C(O)c3ccc(Br)cc3)N(Nc3ccccc3F)C2C(=O)N1c1ccccc1 (centres undefined)  -0.0626
18. C=C(COC)/C(=C/C[C@H](OC(=O)c1ccncc1)c1ccccc1OCCO)c1cnc2ccccc2c1  -0.0626
19. CCOC(=O)c1ccc(NC(=O)O[C@H]2[C@H](OC(=O)Nc3ccc4c(c3)OCO4)[C@@H](OC(=O)Nc3ccc4c(c3)OCO4)[C@@H](OC)O[C@@H]2CO)cc1  -0.0664
20. CO[C@H]1O[C@H](CO)[C@@H](OC(=O)Nc2ccc3c(c2)OCO3)[C@H](OC(=O)c2cc3ccccc3[nH]2)[C@H]1OC(=O)c1cc2ccccc2[nH]1  -0.0709
21. O=C1O[C@@H](c2ccccc2)[C@@H](c2ccccc2)N2[C@@H](c3ccc(O)cc3)[C@]3(C(=O)Nc4ccc(C#CC5=CCCCC5)cc43)[C@@H](C(=O)NC[C@H](O)c3ccccc3)[C@H]12  -0.0769
22. NC(=O)NCC#Cc1ccc2c(c1)[C@]1(C(=O)N2)[C@H](C(=O)NC[C@H](O)c2ccccc2)[C@H]2C(=O)O[C@H](c3ccccc3)[C@H](c3ccccc3)N2[C@@H]1c1ccc(OCCO)cc1  -0.0769
23. CC(C)N1CC=CC23O[C@@H]4C=CCOC(=O)[C@@H]4[C@H]2C(=O)N(CCCO)[C@@H]3C1=O (some centres undefined)  -0.123
24. COC(=O)CCCCCCC(=O)Nc1ccc(NC(=O)CCCC[P+](c2ccccc2)(c2ccccc2)c2ccccc2)cc1  -0.147
25. C=CCC(OC(C)=O)[C@@H]1[C@@H](N(Cc2cccc3ccccc23)C(=O)Cc2ccc(OC)cc2)c2cc(OCCCO)ccc2N1C(=O)c1ccc2ccccc2n1 (some centres undefined)  -0.17
26. CCCCCCc1nc(C2CC2)cc2c1[Si](C(C)C)(C(C)C)OC2  -0.214
27. CCCCC(=C=CC[C@@H](O)c1ccccc1OCCO)C[C@@H](O)COCc1ccccc1  -0.237
28. CC(CO)N1C(=O)[C@@H]2[C@H]3C(=O)OCC=C[C@H]3OC23C=CCN(CCN2CCOCC2)C(=O)[C@@H]13 (some centres undefined)  -0.309
29. C=CCC(OC(C)=O)[C@@H]1[C@@H](N(Cc2ccc(-c3ccccc3)cc2)C(=O)Cc2ccc(F)cc2)c2cc(OCCCO)ccc2N1C(=O)Cc1ccc(OC)cc1 (some centres undefined)  -0.343
